According to PubChem BioAssay (NCATS):
Records with an inconclusive call do not appear. The source made the active and inactive calls. Calls follow the shape of the dose curve; as a rule, active = well fitted inhibition curve with a large enough effect in the signal ratio, with a control signal flat (not every such curve was filed as active); inconclusive = small, poorly fitted or top-dose-only effect, or effect the other way, or a change in a side signal; inactive = no such curve, though single readings can be large or run the other way; the % refers to the signal ratio.

These molecules were tested against Peroxisome proliferator-activated receptor delta (Homo sapiens) (UniProt Q03181) (assay: qHTS assay for small molecule antagonists of peroxisome proliferator-activated receptor delta signaling (AID 588535)). Settings: HEK293T PPARd-UAS-bla, beta-lactamase FRET ratio, 18 h; series mostly up to 76.7 µM.
Sequence of Peroxisome proliferator-activated receptor delta (Homo sapiens) (Q03181 whole entry, looked up): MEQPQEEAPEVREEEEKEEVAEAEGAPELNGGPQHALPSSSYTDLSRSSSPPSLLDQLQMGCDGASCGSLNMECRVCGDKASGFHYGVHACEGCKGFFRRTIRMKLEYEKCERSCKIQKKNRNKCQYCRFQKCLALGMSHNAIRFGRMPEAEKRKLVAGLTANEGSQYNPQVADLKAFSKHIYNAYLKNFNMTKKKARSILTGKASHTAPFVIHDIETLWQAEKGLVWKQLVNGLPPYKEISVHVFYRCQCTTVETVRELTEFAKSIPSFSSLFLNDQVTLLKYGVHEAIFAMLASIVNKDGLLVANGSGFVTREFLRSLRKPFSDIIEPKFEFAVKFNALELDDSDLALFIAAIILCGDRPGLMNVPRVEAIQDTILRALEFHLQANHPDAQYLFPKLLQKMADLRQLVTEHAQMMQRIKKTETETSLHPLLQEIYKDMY
Source text: NIH Chemical Genomics Center [NCGC] U.S. Environmental Protection Agency [EPA] National Institutes of Environmental Health Sciences [NIEHS] National Toxicology Program [NTP] NCGC Assay Overview The Peroxisome proliferator-activated receptors (PPARs) are lipid-activated transcription factors of the nuclear receptor superfamily with three distinct subtypes namely PPAR alpha, PPAR delta (also called PPAR beta) and PPAR gamma. All these subtypes heterodimerizes with Retinoid X receptor (RXR) and have different physiological functions. […] This role of PPAR delta implicates the potential use of its ligands in the treatment of metabolic disorders.
NCGC Assay Protocol Summary Using a beta-lactamase reporter-gene under control Peroxisome Proliferator-Activated Receptor delta (PPAR-delta) response element, a cell-based assay [GeneBLAzer (PPAR-delta-UAS-bla assay developed by Invitrogen] was used to measure PPAR-delta ligands signaling. GeneBLAzer PPAR-delta-UAS-bla HEK293T cells were used with assay medium containing 2% charcoal/dextran FBS. The assay was performed in clear bottom black Greiner 1536-well plates. Library compounds were measured for their ability to inhibit the reporter gene activity. Compounds were screened in a titration series in 1536-well format. The fluorescence intensity (405 nm excitation, 460/530 nm emission) was measured using an EnVision plate reader. […] Concentration-response titration points for each compound were fitted to the Hill equation yielding concentrations of half-maximal inhibition (IC50) and maximal response (efficacy) values. qHTS protocol for PPAR-delta beta-lactamase assay in antagonist mode [Step] [Parameter] [Value] [Description] 1. Reagent; 5 uL; 4000 cells/well 2. Incubation; 37 C for 5 hrs 3. Compounds; 23 nL; 0.59 nM to 92 uM 4. […] Incubation; 37 C for 18 hrs 7. Detection reagent; 1 uL of CCF4-dye 8. Incubation; RT for 2 hrs 9. Detection; Fluorescence; Envision plate reader
With Oc1cccc(O)c1 the outcome was “inactive”. In the case of CC1(C)[C@@H]2CC[C@@]1(C)C(=O)C2, the outcome is reported as “inactive”. O=C1NS(=O)(=O)c2ccccc21 was tested, and the outcome was “inactive”. CN(C)CCC=C1c2ccccc2CCc2ccccc21 was tested, and the outcome was “inactive”. CC(O)CN(CCN(CC(C)O)CC(C)O)CC(C)O (stereo not given) was tested, and the outcome was “inactive”. In the case of COc1ccccc1O, the outcome is reported as “inactive”. For O=C1O[C@H]([C@@H](O)CO)C(O)=C1O, the outcome was “inactive”. With [Cl][In]([Cl])[Cl] the outcome was “inactive”. For NCCNCCNCCN, the outcome was “inactive”. With O=C1c2c(O)cccc2Cc2cccc(O)c21 the outcome was “inactive”. With CC(O)COc1ccccc1 (stereo not given) the outcome was “inactive”. In the case of C[C@]12C[C@H](O)[C@H]3[C@@H](CCC4=CC(=O)CC[C@@]43C)[C@@H]1CC[C@@H]2C(=O)CO, the outcome is reported as “inactive”. For CN(C)CCCN1c2ccccc2Sc2ccc(Cl)cc21, the outcome was “inactive”. With CC12CCC(CC1)C(C)(C)O2 the outcome was “inactive”. With CC1=C(/C=C/C(C)=C/C=C/C(C)=C/C(=O)O)C(C)(C)CCC1 the outcome was “inactive”. With NC(=O)N/N=C/c1ccc([N+](=O)[O-])o1 the outcome was “inactive”. In the case of CCCCC(CC)COC(=O)c1ccccc1O (stereo not given), the outcome is reported as “inactive”. With CCCCOC(=O)c1ccc(O)cc1 the outcome was “inactive”. With CN(C)CCOC(C)(c1ccccc1)c1ccccn1 (stereo not given) the outcome was “inactive”. With CCOC(=O)c1ccc(O)cc1 the outcome was “inactive”.
